The molecules below were run on Carnobacterium 1 (Carnobacterium gallinarum) (assay: relative growth (AUC of 72 h growth curve relative to DMSO control, dAUC) (ratio); higher = more growth (less inhibition), active = hit call of the paper). Conditions: 20 µM;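 active = growth AUC significantly below the DMSO wells by Dunnett test; inactive = the rest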.
Method: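 Environmental bacterial isolates (Iceland stream sediment and Silwood Park soil) and whole stream-sediment communities were grown in LB from a 1:100 dilution with each pesticide at 20 µM (1% DMSO). A600 was read hourly for 72 h and the area under a spline-fitted growth curve (AUC) was computed. dAUC is the mean AUC of 3 biological replicates divided by the mean AUC of the DMSO controls. Significance was tested by Dunnett's test against the DMSO control.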

Row | SMILES | relative growth
1 | C#CCN1C(=O)COc2cc(F)c(N3C(=O)C4=C(CCCC4)C3=O)cc21 | 0.92 (inactive)
2 | O=C(Nc1ccc(F)cc1F)c1cccnc1Oc1cccc(C(F)(F)F)c1 | 1.1 (inactive)
3 | C#CCOc1ccc(CCNC(=O)C(OCC#C)c2ccc(Cl)cc2)cc1OC (stereo not given) | 1.18 (inactive)
4 | CC(COc1ccc(Oc2ccccc2)cc1)Oc1ccccn1 (stereo not given) | 1.38 (inactive)
5 | CNC(=O)c1cc(Cl)cc(C)c1NC(=O)c1cc(Br)nn1-c1ncccc1Cl | 1.24 (inactive)
6 | CC1COC(Cn2cncn2)(c2ccc(Oc3ccc(Cl)cc3)cc2Cl)O1 (stereo not given) | 1.19 (inactive)
7 | CN1COCN(Cc2cnc(Cl)s2)/C1=N\[N+](=O)[O-] | 1.12 (inactive)
8 | COc1cccc(C(=O)NN(C(=O)c2cc(C)cc(C)c2)C(C)(C)C)c1C | 0.863 (inactive)
9 | CNC(=O)Oc1cccc2ccccc12 | 1.1 (inactive)
10 | CCSC(C)CC1CC(=O)C(/C(CC)=N/OC/C=C/Cl)=C(O)C1 (mixture of isomers) | 1.27 (inactive)
11 | CNC(=O)/C=C(\C)OP(=O)(OC)OC | 0.926 (inactive)
12 | CCCSP(=O)(OCC)Oc1ccc(Br)cc1Cl (stereo not given) | 0.842 (inactive)
13 | COC(=O)N(C(=O)N1CO[C@@]2(C(=O)OC)Cc3cc(Cl)ccc3C2=N1)c1ccc(OC(F)(F)F)cc1 | 1.15 (inactive)
14 | CC(C)N(C)S(=O)(=O)NC(=O)c1cc(-n2c(=O)cc(C(F)(F)F)n(C)c2=O)c(F)cc1Cl | 1.22 (inactive)
15 | CCN(CC)c1nc(C)cc(OP(=S)(OC)OC)n1 | 1.07 (inactive)
16 | CCc1cccc(C)c1N(C(=O)CCl)[C@@H](C)COC | 1.04 (inactive)
17 | O=C1C2CC=CCC2C(=O)N1SC(Cl)(Cl)Cl (stereo not given) | 1.19 (inactive)
18 | COP(=O)(OC)OC=C(Cl)Cl | 0.961 (inactive)
19 | O=C(NC(=O)c1c(F)cccc1F)Nc1ccc(Cl)cc1 | 0.911 (inactive)
20 | Cc1ccc(/N=C/N(C)/C=N/c2ccc(C)cc2C)c(C)c1 | 1.24 (inactive)

Row | SMILES | relative growth
21 | CCCN(CCOc1c(Cl)cc(Cl)cc1Cl)C(=O)n1ccnc1 | 1.08 (inactive)
22 | O=C1c2ccccc2C(=O)N1SC(Cl)(Cl)Cl | 1.03 (inactive)
23 | O=C1C2(Cl)C3(Cl)C4(Cl)C(Cl)(Cl)C5(Cl)C3(Cl)C1(Cl)C5(Cl)C24Cl (stereo not given) | 0.621 (inactive)
24 | COP(=S)(OC)Oc1nc(Cl)c(Cl)cc1Cl | 0.447 (inactive)
25 | CCOP(=S)(OCC)Oc1nc(Cl)c(Cl)cc1Cl | 1.1 (inactive)
26 | CC[C@H](C)[C@H]1O[C@]2(C=C[C@@H]1C)C[C@@H]1C[C@@H](C/C=C(\C)[C@@H](O[C@H]3C[C@H](OC)[C@@H](O[C@H]4C[C@H](OC)[C@@H](O)[C@H](C)O4)[C@H](C)O3)[C@@H](C)/C=C/C=C3\CO[C@@H]4[C@H](O)C(C)=C[C@@H](C(=O)O1)[C@]34O)O2.CO[C@H]1C[C@H](O[C@H]2[C@H](C)O[C@@H](O[C@@H]3/C(C)=C/C[C@@H]4C[C@@H](C[C@]5(C=C[C@H](C)[C@@H](C(C)C)O5)O4)OC(=O)[C@@H]4C=C(C)[C@@H](O)[C@H]5OC/C(=C\C=C\[C@@H]3C)[C@]54O)C[C@@H]2OC)O[C@@H](C)[C@@H]1O | 0.726 (inactive)
27 | Nc1c(Cl)c(F)nc(OCC(=O)O)c1Cl | 1.23 (inactive)
28 | CCC(C)(C)C(=O)OC1=C(c2ccc(Cl)cc2Cl)C(=O)OC12CCCCC2 | 1.13 (inactive)
29 | CC[C@H]1CCC[C@H](O[C@H]2CC[C@H](N(C)C)[C@@H](C)O2)[C@@H](C)C(=O)C2=C[C@@H]3[C@@H](C=C(C)[C@@H]4C[C@@H](O[C@@H]5O[C@@H](C)[C@H](OC)[C@@H](OC)[C@H]5OC)C[C@@H]34)[C@@H]2CC(=O)O1.CC[C@H]1CCC[C@H](O[C@H]2CC[C@H](N(C)C)[C@@H](C)O2)[C@@H](C)C(=O)C2=C[C@H]3[C@@H]4C[C@H](O[C@@H]5O[C@@H](C)[C@H](OC)[C@@H](OC)[C@H]5OC)C[C@H]4C=C[C@H]3C2CC(=O)O1 | 0.952 (inactive)
30 | CC1(C)C(C=C(Cl)Cl)C1C(=O)OCc1cccc(Oc2ccccc2)c1 (stereo not given) | 0.871 (inactive)
31 | O=C(O)CNCP(=O)(O)O | 1.13 (inactive)
32 | Cc1cc(C(F)(C(F)(F)F)C(F)(F)F)ccc1NC(=O)c1cccc(I)c1C(=O)NC(C)(C)CS(C)(=O)=O | 0.956 (inactive)
33 | CC(C)(C)c1ccc(CSc2cnn(C(C)(C)C)c(=O)c2Cl)cc1 | 1.3 (inactive)
34 | CCOP(=S)(OCC)Oc1cc(C)nc(C(C)C)n1 | 0.908 (inactive)
35 | CO/N=C(/C(=O)OC)c1ccccc1CO/N=C(\C)c1cccc(C(F)(F)F)c1 | 0.975 (inactive)
36 | CON(C)C(=O)Nc1ccc(Cl)c(Cl)c1 | 1.02 (inactive)
37 | O=C(NCCc1ncc(C(F)(F)F)cc1Cl)c1ccccc1C(F)(F)F | 0.905 (inactive)
38 | CCCC1COC(Cn2cncn2)(c2ccc(Cl)cc2Cl)O1 (stereo not given) | 0.835 (inactive)
39 | CCOC(=O)CC(SP(=S)(OC)OC)C(=O)OCC (stereo not given) | 1.09 (inactive)
40 | OC(Cc1ccccc1Cl)(Cn1nc[nH]c1=S)C1(Cl)CC1 (stereo not given) | 0.829 (inactive)

— the supplement of paper PMC12067926
